Reference: PubChem BioAssay (EPA / NIEHS)
More than one record can exist for a structure, and the calls need not agree. Active and inactive are the calls of the source. How the source made its calls: active means hit-call score of the fitted dose curve at least 0.9, where 1 is the maximum; inactive means score below 0.9.

What follows are compounds tested against Bile acid receptor (Homo sapiens) (UniProt Q96RI1) (assay: ATG_IR1_CIS: Attagene CIS-FACTORIAL HepG2 Assay for human Nuclear Receptor Subfamily 1 Group H Member 4 (NR1H4), IR1 submotif (AID 2282946)). Settings: IR1 reporter transcription, actives raise or lower the signal.
Bile acid receptor (Homo sapiens), sequence (Q96RI1 whole entry, looked up): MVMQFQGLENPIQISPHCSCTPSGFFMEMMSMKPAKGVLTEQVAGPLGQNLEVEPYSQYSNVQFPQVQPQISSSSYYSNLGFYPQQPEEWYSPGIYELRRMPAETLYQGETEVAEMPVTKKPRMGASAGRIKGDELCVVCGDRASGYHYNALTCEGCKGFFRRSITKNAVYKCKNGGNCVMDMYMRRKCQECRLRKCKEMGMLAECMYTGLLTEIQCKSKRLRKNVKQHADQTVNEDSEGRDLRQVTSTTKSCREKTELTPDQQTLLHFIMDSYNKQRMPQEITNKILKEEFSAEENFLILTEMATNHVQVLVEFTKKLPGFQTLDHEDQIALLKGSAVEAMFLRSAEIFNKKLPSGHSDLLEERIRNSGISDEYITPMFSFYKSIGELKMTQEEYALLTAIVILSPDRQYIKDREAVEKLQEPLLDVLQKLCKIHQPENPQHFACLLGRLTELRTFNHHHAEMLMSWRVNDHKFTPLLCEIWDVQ
Method: ATG_CIS is a cell-based, multiplexed-readout assay that uses HepG2, a human liver cell line, with measurements taken at 24 hours after chemical dosing in a 24-well plate.ATG_IR1_CIS is one of 52 assay component(s) measured or calculated from the ATG_CIS assay. It is designed to make measurements of mRNA induction, a form of inducible reporter, as detected with fluorescence intensity signals by Reverse transcription polymerase chain reaction (RT-PCR) and Capillary electrophoresis technology.Data from the assay component ATG_IR1_CIS was analyzed into 1 assay endpoint. This assay endpoint, ATG_IR1_CIS, was analyzed with bidirectional fitting relative to DMSO as the negative control and baseline of activity. Using a type of inducible reporter, measures of mRNA for gain or loss-of-signal activity can be used to understand the reporter gene at the transcription factor-level as they relate to the gene NR1H4. Furthermore, this assay endpoint can be referred to as a primary readout, because this assay has produced multiple assay endpoints where this one serves a reporter gene function. To generalize the intended target to other relatable targets, this assay endpoint is annotated to the nuclear receptor intended target family, where the subfamily is non-steroidal.
Human liver HepG2 cells are transiently transfected with multiple reporter transcription units (MRTUs) in 6-well plates using FuGene 6 reagent (Roche; 3 ml FuGene/1 mg DNA). The MRTU constructs are regulated by a cis-regulating element (promoter). […] A major difference between the CIS and TRANS system is that in CIS activities of endogenous TFs are measured, whereas the TRANS assay evaluates changes in activities of exogenous, chimeric NR-Gal4 proteins. […] At the end of 24 hour incubation, total RNA was isolated using TriZol reagent (Invitrogen). The isolated RNA is then reverse-transcribed using oligo(dT) primer and Mo-MLV reverse transcriptase (Invitrogen) with DNAse I (Ambion) treatment for 30 min. The one-tenth of the produced cDNA was amplified by PCR using Taq DNA polymerase (Invitrogen) and two reporter sequence-specific primers. The PCR products were fluorescently labeled by primer extension with 6-arboxyfluorescein (6-FAM) 5'-labeled reporter sequence-specific primer (2 min at 95 C, 20 s at 68 C and 10 min at 72 C) and these products were digested with 5U of HpaI (New England Biolabs) for 2h at 37 C. The fragments were purified using Qiaquick PCR columns (Qiagen), analyzed on an ABI 3130xL genetic analyzer (Applied Biosystems) with peak positions identified by using a set of X-rhodamine (ROX)-labeled MapMarker1000 molecular weight standards (BioVentures). The raw capillary electrophoresis data was processed using Attagraph software (Attagene).
With N#CC(CCc1ccc(Cl)cc1)(Cn1cncn1)c1ccccc1 (stereo not given) the outcome was “inactive”. In the case of CC1COC(Cn2cncn2)(c2ccc(Oc3ccc(Cl)cc3)cc2Cl)O1 (stereo not given), the outcome was “inactive”. For C=CCC1=C(C)C(OC(=O)C2C(C=C(C)C)C2(C)C)CC1=O (stereo not given), the AC50 was 54.7 µM (active) and the outcome was “inactive”. C=CC1(C)OC(=O)N(c2cc(Cl)cc(Cl)c2)C1=O (stereo not given) was tested, and the outcome was “inactive”. For CNC(=O)ON=CC(C)(C)SC, the outcome was “inactive”. Cc1c(F)c(F)c(COC(=O)C2C(/C=C(\Cl)C(F)(F)F)C2(C)C)c(F)c1F (stereo not given) was tested, and the outcome was “inactive”. For CCON=C(CC)C1=C(O)CC(c2c(C)cc(C)cc2C)CC1=O (stereo not given), the outcome was “inactive”. In the case of CC1=C(C(=O)Nc2ccccc2)SCCO1, the outcome was “inactive”. With COC(=O)C(C)Oc1ccc(Oc2ccc(Cl)cc2Cl)cc1 (stereo not given) the outcome was “inactive” and the AC50 was 76.5 µM (active). CS/C(C)=N/OC(=O)N(C)SN(C)C(=O)O/N=C(\C)SC was tested, and the outcome was “inactive”. For CCCC1COC(Cn2cncn2)(c2ccc(Cl)cc2Cl)O1 (stereo not given), the outcome was “inactive”. For COc1ccc(C(c2ccc(OC)cc2)C(Cl)(Cl)Cl)cc1, the AC50 was 21.6 µM (active) and the outcome was “inactive”. In the case of CC(Oc1ccc(Cl)cc1Cl)C(=O)O (stereo not given), the outcome was “inactive”. With COc1nc(NC(C)C)nc(NC(C)C)n1 the outcome was “inactive”. With C#CCOS(=O)OC1CCCCC1Oc1ccc(C(C)(C)C)cc1 (stereo not given) the outcome was “inactive”. With COc1nc(C)nc(NC(=O)NS(=O)(=O)c2ccccc2CCC(F)(F)F)n1 the outcome was “inactive”. For Fc1ccc(Oc2ccnc3cc(Cl)cc(Cl)c23)cc1, the outcome was “inactive”. For Cc1ccc(-c2c(Cl)nc(C#N)n2S(=O)(=O)N(C)C)cc1, the outcome was “inactive”. CC(C)C1(C)N=C(c2nc3ccccc3cc2C(=O)O)NC1=O (stereo not given) was tested, and the outcome was “inactive”. O=C(Nc1ccccc1)Nc1ccnc(Cl)c1 was tested, and the outcome was “inactive”. In the case of COC(=O)c1ccccc1C(=O)OC, the outcome was “inactive”. In the case of CCCCC(CC)COC(=O)c1ccccc1C(=O)OCC(CC)CCCC (stereo not given), the outcome was “inactive”. CCOC(=O)C(Cl)Cc1cc(-n2nc(C)n(C(F)F)c2=O)c(F)cc1Cl (stereo not given) was tested, and the outcome was “inactive”. In the case of COC(=O)N(OC)c1ccccc1COc1ccn(-c2ccc(Cl)cc2)n1, the outcome was “inactive”. For CN(C)C(=S)SSC(=S)N(C)C, the outcome was “inactive”. With N#Cc1nn(-c2c(Cl)cc(C(F)(F)F)cc2Cl)c(N)c1S(=O)C(F)(F)F (stereo not given) the outcome was “inactive”. CCCCNC(=O)OCC#CI was tested, and the outcome was “inactive” and the AC50 was 160 µM (active). For CCCCNC(=O)n1c(NC(=O)OC)nc2ccccc21, the outcome was “inactive”. In the case of C=CCC1=C(C)[C@@H](OC(=O)[C@@H]2[C@@H](C=C(C)C)C2(C)C)CC1=O, the outcome was “inactive”. With CCc1nn(C)c(C(=O)NCc2ccc(C(C)(C)C)cc2)c1Cl the outcome was “inactive”. CCOc1cc(Oc2ccc(C(F)(F)F)cc2Cl)ccc1[N+](=O)[O-] was tested, and the outcome was “inactive”. CCCN(CCC)c1c([N+](=O)[O-])cc(S(N)(=O)=O)cc1[N+](=O)[O-] was tested, and the outcome was “inactive”. For N#Cc1cc(Br)c(O)c(Br)c1, the outcome was “inactive”. With CCOP(=S)(OCC)SCn1c(=O)oc2cc(Cl)ccc21 the outcome was “inactive”. For COP(=S)(OC)Oc1nc(Cl)c(Cl)cc1Cl, the outcome was “inactive”. With CC(C)Oc1cc(-n2nc(C(C)(C)C)oc2=O)c(Cl)cc1Cl the outcome was “inactive”.
